Screening results deposited in PubChem BioAssay by Broad Institute.
HSF1 inh: HSF1 inhibition | NIH3T3-HGL HSE-luciferase, MG132-induced, luminescence 8 h; hits give low values | activity change, negative = inhibition, % at 7.5 µM (by protocol) | hit rate 0.77% among 300,000 | AID 2098;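 active = more than half of replicate wells show activity change below -50%, luminescence cut by over half; inconclusive = some wells, but at most half, below -50%; inactive = no replicate well below -50%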;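 also: luciferase reports HSF-1 transcriptional activity via heat shock element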
Vif imaging: blocks HIV Vif function; HEK293T cells, Vif self-association by quenched fluorescence, imaging, 24 h; inhibition, % at 7.49 µM; hit rate 0.35% among 340,000; AID 602346; in the data active = inhibition above about 50%, passing the limit was not always enough; inconclusive = no clear call, values can overlap the other calls; inactive = below about 31%
esBAF inh: inhibitors of esBAF chromatin remodeling in mouse ES cells | Bmi1-luciferase knock-in reporter, 24 h; 100% = twice the neutral-well signal | reporter increase, % at 12.5 µM | hit rate 2% among 350,000; in the data active = activation above about 40%; inconclusive = no clear call, values can overlap the other calls;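 also: a rise in the Bmi1 reporter signal indicates esBAF inhibition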
HSF-1 act: increases HSF-1 driven luciferase reporter signal | NIH3T3-HGL HSF-1 luciferase reporter, MG132, 8 h; 100% = twice DMSO control signal | activation, % at 9 µM | hit rate 1.7% among 300,000;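 active = mean replicate activation of at least 50% with a set share of replicates each reaching 50%; inconclusive = only one of those two conditions met; inactive = mean below 50% and too few replicates reaching it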
Ring1 derepress: de-represses Ring1 in mouse ESCs, confirming esBAF inhibition | shares compounds with esBAF inh | mouse ESC E14, Ring1 mRNA RT-qPCR fold change | fold change at 33 µM | 550 tested, under 10 active;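 active = Ring1 gene expression raised more than 2-fold over untreated cells in both replicates at either tested dose; inconclusive = only one replicate above 2-fold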;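 also: Ring1 transcript normalised to actin housekeeping signal by TaqMan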
Fgf4 repress: represses Fgf4 in mouse ESCs, confirming esBAF inhibition; shares compounds with esBAF inh; mouse ESC E14, Fgf4 mRNA qPCR fold change; hits give low values; Fgf4 expression fold change at 33 µM; hit rate 4% among 550;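 active = Fgf4 expression under 0.8 fold of control in both repeat measurements at one or both tested doses; inconclusive = under 0.8 fold in just a single repeat measurement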;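 also: Fgf4 transcript normalised to actin in duplex TaqMan qPCR; cells exposed to compound for 24 h before lysis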
esBAF Bmi1 qPCR: esBAF inhibition confirmed by Bmi1 de-repression | mouse ESE14 ES cells, Bmi1 mRNA qPCR fold; hits give high values | AID 743180 | fold change at 33 µM | shares compounds with esBAF inh | 550 tested, under 10 active;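 active = Bmi1 expression fold change above 6 at either tested concentration, seen in replicate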;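 also: higher fold means more Bmi1 de-repression and stronger esBAF inhibition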
A549 cytotox: kills or reduces viability of A549 cells; shares compounds with esBAF inh; A549 cytotoxicity, plate reader; cell viability change % (negative = cytotoxic), % at 25 µM, hits read low; 550 tested, under 10 active; AID 743188; call rule not given here
HepG2 tox SP: kills or reduces viability of HepG2 cells | shares compounds with esBAF inh | HepG2 cytotoxicity, plate reader; hits give low values | activity change, negative = inhibition, % at 25 µM | hit rate 4% among 550 | AID 743189; in the data active = activity change below about -50%
HEK293 cytotox SP: HEK293 cell cytotoxicity at single point. shares compounds with esBAF inh. plate reader. hit rate 3% among 550. activity change, negative = inhibition, % at 25 µM, hits read low; in the data active = activity change below about -38%, passing the limit was not always enough
Of the large screens only hits and unclear results are named; the others gave an inactive call (follow-up assays come after a bar, where shown). Shown are actives, neighbours in structure and some others; about 3.4% of the full set was active somewhere.

Cc1ccc(-c2cnc3c(c2)C(=O)N([C@H](C)CO)C[C@@H](C)[C@H](CN(C)CC2CCCC2)O3)cc1	none (no result: HSF1 inh, Vif imaging, HSF-1 act)
Cc1noc(C)c1S(=O)(=O)N(C)C[C@@H]1Oc2ccc(NS(=O)(=O)c3ccc(F)cc3)cc2C(=O)N([C@H](C)CO)C[C@@H]1C	none (no result: HSF1 inh, Vif imaging, HSF-1 act)
Nc1ccc2c(c1)C(=O)c1ccc(N)cc1-2	esBAF inh 76 (no result: HSF1 inh, HSF-1 act) | Ring1 derepress inactive | Fgf4 repress inactive | esBAF Bmi1 qPCR inactive | A549 cytotox inactive | HepG2 tox SP inactive | HEK293 cytotox SP inactive
O=C(NC1CCCCC1)N1CCc2ccccc2C1	esBAF inh 67.0 | Ring1 derepress inactive | Fgf4 repress inactive | esBAF Bmi1 qPCR inactive | A549 cytotox inactive | HepG2 tox SP inactive | HEK293 cytotox SP inactive
c1ccc(-c2csc(Nc3cccnc3)n2)nc1	esBAF inh 61 (no result: Vif imaging) | Ring1 derepress inactive | Fgf4 repress inactive | esBAF Bmi1 qPCR inactive | A549 cytotox inactive | HepG2 tox SP inactive | HEK293 cytotox SP inactive
O=C(N1CCCCCC1)N1CCN(S(=O)(=O)c2ccccc2)CC1	none
O=C1N=C(N2CCCCC2)S/C1=C\c1ccccc1F	esBAF inh 57.2 | Ring1 derepress inactive | Fgf4 repress inconclusive | esBAF Bmi1 qPCR inactive | A549 cytotox inactive | HepG2 tox SP inactive | HEK293 cytotox SP inactive
CC(C)Cc1ccc(-c2ccc3nccn3c2)cc1	esBAF inh 66 (no result: HSF1 inh, HSF-1 act) | Ring1 derepress inactive | Fgf4 repress inconclusive | esBAF Bmi1 qPCR inactive | A549 cytotox inactive | HepG2 tox SP inactive | HEK293 cytotox SP inactive
c1ccc(Nc2cccc(Nc3ccccc3)n2)cc1	esBAF inh 59.1 (no result: Vif imaging) | Ring1 derepress inactive | Fgf4 repress inconclusive | esBAF Bmi1 qPCR inactive | A549 cytotox inactive | HepG2 tox SP inactive | HEK293 cytotox SP inactive
CCc1nnc(NC(=O)c2nc(S(=O)(=O)Cc3ccccc3)ncc2Cl)s1	none
Cc1nc2cc(OCc3cc(C(=O)NC(C)c4cnn(C)c4)no3)ccc2s1 (stereo unspecified)	none (no result: Vif imaging, esBAF inh)
O=C(NC1CCCCC1)c1ccc2ccccc2c1O	esBAF inh 83 (no result: HSF1 inh, HSF-1 act) | Ring1 derepress inactive | Fgf4 repress 0.73 | esBAF Bmi1 qPCR inactive | A549 cytotox inactive | HepG2 tox SP inactive | HEK293 cytotox SP -50
C[C@@H]1CN([C@H](C)CO)C(=O)c2cc(NC(=O)CCCN(C)C)ccc2O[C@@H](C)CCCCO[C@@H]1CN(C)Cc1ccc2c(c1)OCO2	none (no result: HSF1 inh, Vif imaging, HSF-1 act)
Cc1noc(C)c1NC(=O)Nc1cccc2c1O[C@H](CN(C)Cc1ccc(Cl)c(Cl)c1)[C@@H](C)CN([C@H](C)CO)C2=O	none (no result: HSF1 inh, Vif imaging, HSF-1 act)
CCCNC(=O)Nc1ccc2c(c1)OC[C@H](C)N(CCC)C[C@@H](C)[C@H](OC)CN(C)C2=O	none (no result: HSF1 inh, Vif imaging, HSF-1 act)
O=C(Nc1ccc2oc(-c3ccccc3)nc2c1)c1cccs1	esBAF inh 77.6, HSF-1 act 92.8 (no result: Vif imaging) | Ring1 derepress inactive | Fgf4 repress inconclusive | esBAF Bmi1 qPCR inactive | A549 cytotox inactive | HepG2 tox SP inactive | HEK293 cytotox SP inactive
O=C(NC1CCCCCCC1)c1c(O)c2ccccc2[nH]c1=O	esBAF inh 91 | Ring1 derepress inactive | Fgf4 repress inactive | esBAF Bmi1 qPCR inactive | A549 cytotox inactive | HepG2 tox SP inactive | HEK293 cytotox SP inactive
C[C@H](CO)N1C[C@H](C)[C@H](CN(C)C)Oc2ccc(NC(=O)C3CCCCC3)cc2CC1=O	none (no result: HSF1 inh, Vif imaging, HSF-1 act)
O=C(Cc1cccs1)Nc1nc2c(s1)CCCC2	esBAF inh 59.2 | Ring1 derepress inactive | Fgf4 repress 0.793 | esBAF Bmi1 qPCR inactive | A549 cytotox inactive | HepG2 tox SP inactive | HEK293 cytotox SP -54.6
COc1ccc(NC(=O)Nc2cccc3c2O[C@H](CN(C)S(=O)(=O)c2cn(C)cn2)[C@H](C)CN([C@H](C)CO)C3=O)cc1	none (no result: HSF1 inh, Vif imaging, HSF-1 act)
O=C1c2ccccc2C(=O)N1CCC#Cc1ccc2cc(CCCO)oc(=O)c2c1	none (no result: HSF1 inh, HSF-1 act)
Cc1cc2oc(=O)cc(CN3CCN(Cc4ccccc4)CC3)c2cc1Cl	none
Cc1ccc(OCCCC(=O)N(C)CC(=O)Nc2ccccc2Br)cc1	none (no result: esBAF inh)
Clc1ccc(N/N=C/c2cccnc2)cc1	esBAF inh 69.7 | Ring1 derepress inactive | Fgf4 repress inactive | esBAF Bmi1 qPCR inactive | A549 cytotox inactive | HepG2 tox SP inactive | HEK293 cytotox SP inactive
Cc1ccc(NC(=O)C2CCCN(c3ncccn3)C2)cc1C (stereo unspecified)	esBAF inh 55.1 | Ring1 derepress inactive | Fgf4 repress inactive | esBAF Bmi1 qPCR inactive | A549 cytotox inactive | HepG2 tox SP inactive | HEK293 cytotox SP inactive
CC(C)(O)c1cc2ccc(C#Cc3ccsc3)cc2c(=O)o1	esBAF inh 71.0 (no result: HSF1 inh, HSF-1 act) | Ring1 derepress inactive | Fgf4 repress inactive | esBAF Bmi1 qPCR inactive | A549 cytotox inactive | HepG2 tox SP inactive | HEK293 cytotox SP inactive
Cc1c(-c2ccc(Cl)cc2)oc(=O)c2c(N)n(-c3ccccc3)nc12	none
O=C1NC(=Nc2ccccc2)S/C1=C\c1cccn1-c1ccccc1	esBAF inh 67.0 | Ring1 derepress 2.59 | Fgf4 repress 0.444 | esBAF Bmi1 qPCR 10.7 | A549 cytotox inactive | HepG2 tox SP inactive | HEK293 cytotox SP inactive
C[C@H]1CN([C@@H](C)CO)C(=O)Cc2cc(NS(C)(=O)=O)ccc2O[C@H]1CN(C)C(=O)Nc1ccc2c(c1)OCO2	none (no result: HSF1 inh, Vif imaging, HSF-1 act)
CCn1c(NCc2cccs2)nc2ccccc21	none
CC(O)(c1ccccc1)c1nc(-c2cccc(C(=O)O)c2)cs1 (stereo unspecified)	esBAF inh 69.0 (no result: HSF1 inh, HSF-1 act) | Ring1 derepress inactive | Fgf4 repress inactive | esBAF Bmi1 qPCR inactive | A549 cytotox inactive | HepG2 tox SP inactive | HEK293 cytotox SP inactive
Oc1ccccc1-c1cc(-c2ccccc2)n[nH]1	none (no result: HSF1 inh, HSF-1 act)
O=C(NC1CCCCC1)N[C@H]1CC[C@@H](CCNS(=O)(=O)c2ccccc2)O[C@@H]1CO	none (no result: HSF1 inh, Vif imaging, HSF-1 act)
CC(=O)c1cccc(OCc2cc(C(=O)NCCC3=CCCCC3)no2)c1	esBAF inh 83 | Ring1 derepress inactive | Fgf4 repress inactive | esBAF Bmi1 qPCR inactive | A549 cytotox inactive | HepG2 tox SP inactive | HEK293 cytotox SP inactive
Fc1ccc2nc(-c3ccccc3)ccc2c1	esBAF inh 60 (no result: HSF1 inh, Vif imaging, HSF-1 act) | Ring1 derepress inactive | Fgf4 repress inactive | esBAF Bmi1 qPCR inactive | A549 cytotox inactive | HepG2 tox SP -58 | HEK293 cytotox SP inactive
Cc1ccc(CNC(=O)c2ccc(Cn3cc(-c4ccc(C)cc4)nc3-c3ccncc3)cc2)cc1	esBAF inh 99.4, HSF-1 act inconclusive | Ring1 derepress inactive | Fgf4 repress inactive | esBAF Bmi1 qPCR inactive | A549 cytotox inactive | HepG2 tox SP inactive | HEK293 cytotox SP inactive
